Assay outcomes deposited in PubChem by National Center for Advancing Translational Sciences (NCATS).
Most compounds without a hit are left out; they make up all but 3.9% or so of the library.
USP2a inh – USP2a (human) protease inhibition. O75604. USP2 core, Ub-CHOP2 coupled fluorogenic reporter, 485/531. Potency, µM (doses to about 38.3 µM), for inactives: at the top dose activity change, negative = inhibition, usual class: inhibitors. 330,000 compounds, 0.01% hits;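 further: potency means the concentration at half of the fitted maximal effect; plate controls were DMSO wells for no effect and full inhibition by NEM control for full effect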
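Cell-free coupled assay: 10nM USP2 core preincubated 30min RT with compound in Tris-HCl pH 8.0/CaCl2/CHAPS buffer, then 25nM Ub-CHOP2 and 25nM reporter substrate; fluorescence (Ex 485/Em 531) read after 60min RT, normalized to NEM inhibition, concentration-response curves fitted.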
D1 ag – activates the human D1 dopamine receptor. HEK293 T-REx D1 cells, calcium flux, agonist mode. activation, % at 2 µM. 360,000 compounds, 1% hits. AID 504660; in the data active means activation above about 30%; further: 0% is about no effect
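Tetracycline-induced HEK293 TREx D1 cells, force-coupled to calcium signalling, were dye-loaded with a no-wash calcium kit. Compound was pin-added after a 10 s baseline. Fluorescence was read kinetically at 1 cycle/s for 180 s, with calcium rises flagged as agonism.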
Eya2 phos inh – inhibitors of human Eya2 phosphatase activity; recombinant Eya2, OMFP fluorescence dephosphorylation (OMFP is methylfluorescein phosphate); Potency, µM (titrated, usually from 76.9 µM), for the others: at the top dose activity, negative = inhibition, hits mostly inhibitors; 330,000 compounds, 0.006% hits; AID 488837; further: potency means the concentration at half of the fitted maximal effect; on the % scale 0 is the no-effect control and ±100 the full control effect
Target sequence (O00167 whole entry, looked up): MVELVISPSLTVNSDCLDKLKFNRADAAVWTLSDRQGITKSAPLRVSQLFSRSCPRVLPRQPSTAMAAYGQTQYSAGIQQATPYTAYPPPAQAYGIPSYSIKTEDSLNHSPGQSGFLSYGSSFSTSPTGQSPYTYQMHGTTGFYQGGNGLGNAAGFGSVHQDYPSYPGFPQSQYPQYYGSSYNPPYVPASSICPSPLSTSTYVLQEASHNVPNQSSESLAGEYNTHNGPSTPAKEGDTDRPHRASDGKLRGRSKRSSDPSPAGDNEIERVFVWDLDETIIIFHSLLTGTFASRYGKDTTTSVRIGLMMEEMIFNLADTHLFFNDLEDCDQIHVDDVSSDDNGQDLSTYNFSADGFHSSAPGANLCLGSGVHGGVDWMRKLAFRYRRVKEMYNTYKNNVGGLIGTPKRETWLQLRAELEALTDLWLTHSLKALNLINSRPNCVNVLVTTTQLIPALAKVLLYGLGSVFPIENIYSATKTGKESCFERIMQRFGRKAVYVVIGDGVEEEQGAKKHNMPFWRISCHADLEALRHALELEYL
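Eya2 (0.2 uM) preincubated 10 min at ambient with compound, then OMFP substrate added at 50 uM; 10 min reaction in 50 mM HEPES pH 7.5, 50 mM NaCl, 5 uM MgCl2, 0.05% BSA, 1 mM DTT. Fluorescence read at Ex 485/Em 525 nm.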
D1 antagonist – blocks dopamine activation of the human D1 receptor; P21728; HEK293 TREx D1 cells, calcium flux, dopamine EC80; hits give low values; activity change, negative = inhibition, % at 10 µM; 360,000 compounds, 3.2% hits; in the data active means activity change below about -30%; further: on the % scale 0 is the no-effect control and ±100 the full control effect
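After overnight tetracycline induction at 30 C, force-coupled D1 HEK293 cells took up a no-wash calcium dye at room temperature. Compounds were added and monitored 180 s, and the response to EC80 dopamine was then recorded.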
D1 PAM – potentiators of human D1 dopamine receptor. 360,000 compounds, 0.036% hits. potentiation, % at 10 µM. AID 504651. HEK293 TREx D1 cells, calcium flux, dopamine EC20 potentiation. P21728; in the data active means potentiation above about 30%; further: 0% is about no effect
GALK inhibitor – blocks human galactokinase activity; P51570; Purified GALK, Kinase-Glo residual ATP luminescence; Potency, µM (highest dose often 57.5 µM), for the others: top-dose activity change, negative = inhibition, hits mostly inhibitors; 270,000 compounds, 0.007% hits; further: potency means the concentration at half of the fitted maximal effect; on the % scale 0 is the no-effect control and ±100 the full control effect
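The enzyme phosphorylates galactose (100 uM) using ATP (35 uM); inhibition is detected as higher residual ATP, quantified by bioluminescence after 1 h reaction at room temperature, pH 8.0.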
Starred values were filed as active, the others as inactive; u = inconclusive; x = no result given. Unless noted, the call rests on the fitted dose curve; in most records, active means well fitted inhibition curve with a large enough effect; inconclusive means small, poorly fitted or top-dose-only effect, or effect the other way; inactive means flat fitted curve, though single readings scatter.

SMILES	USP2a inh	D1 ag	Eya2 phos inh	D1 antagonist	D1 PAM	GALK inhibitor
O=C(Nc1ccc([N+](=O)[O-])cc1)Nc1ccc(OC(F)F)c(Cl)c1	2%	25	-6%	-49*	-17	x
COc1cc(/C=C(/C#N)C(=O)Nc2ccc(C)cc2)ccc1Oc1nc(Cl)ncc1F	2%	7	5%	-31*	-5	2%
OC(COc1ccc(CNCCc2ccc(C(F)(F)F)cc2)cc1)CN1CCCCC1 (configuration not stated)	2%	35*	-2%	-38*	-3	0%
O=[N+]([O-])c1c(Nc2ccc(O)cc2)cc(Cl)c2nonc12	4%	3	-9%	-42*	-4	-6%
CC(=O)N1CCc2cc(S(=O)(=O)NC(Cc3ccccc3)C(=O)Nc3ccc(Cl)cc3)ccc21 (configuration not stated)	x	1	x	22	-1	x
Cc1ccc(-n2ncc3c(NCCO)ncnc32)cc1Cl	x	5	x	-39*	-3	x
COc1cccc(C(=O)c2cn(CC(=O)NCc3ccccc3Cl)c3nc(C)ccc3c2=O)c1	x	3	x	3	-2	x
COc1ccc(-c2cn3nc(N4CCCC(C(=O)NCc5ccccc5Cl)C4)sc3n2)cc1 (configuration not stated)	x	0	x	-7	0	x
Cc1noc(C)c1S(=O)(=O)N1CCN(c2ccccc2)CC1	-2%	0	-14%	-63*	x	0%
CCOC(=O)c1ccc(NC(=O)C2=C(C)C(=O)OC23CCN(C(C)=O)CC3)cc1	x	-2	x	-26	2	x
Cc1ccc(NC(=O)CSc2nc3ncccc3[nH]2)cc1F	x	6	x	-2	-4	x
CCN(CC)CCOC(=O)c1ccc(NC(=O)c2nn(-c3ccc(C)cc3)c(=O)c3c2c2ccccc2n3C)cc1	x	7	x	-23	1	x
CCOc1ccc(NC(=O)/C(C#N)=C/c2ccc(N3CCCC3)c(C)c2)cc1	u	377*	26%	-5	4	3%
Cn1c(Cn2c(=O)sc3ccccc32)nnc1SCC(=O)N1CCN(c2ccccc2)CC1	-2%	0	-4%	4	2	1%
COc1cc(C(=S)N2CCOCC2)ccc1OC(=O)c1ccccc1[N+](=O)[O-]	3%	6	-23%	-33*	-4	4%
O=C1OC(CC(=O)N(Cc2nnc(-c3ccc(Cl)cc3)o2)C2CC2)c2ccccc21 (configuration not stated)	-1%	1	0%	-44*	x	x
CCOc1nc(NC(=O)NS(=O)(=O)Oc2ccccc2)nc(-c2ccccc2)n1	x	0	x	5	-3	x
CC(C)c1nc2n(n1)C1(CCCCC1)[C@@H]1CCCC[C@@H]1N2	x	5	x	-2	1	x
COc1ccc(S(=O)(=O)NCc2ccc3c(c2)OCO3)cc1OC	2%	0	u	-55*	-8	-1%
Cc1ccc(N2CCN(S(=O)(=O)N3CCOCC3)CC2)cc1C	-7%	1	-19%	-31*	2	0%
Cc1ccc2ccc3cc(C(=O)Nc4ccc(C)c(F)c4)nc3c2[nH]1	x	1	x	-6	-8	x
Cc1ccccc1C(=O)NNC(=O)C1CCN(C(=O)Nc2ccccc2)CC1	0%	0	-19%	-45*	-7	x
CC(C)Oc1cccc(C(=O)NC(=S)Nc2ccccc2)c1	-4%	5	-12%	-35*	-4	2%
Cc1ccc(-c2nc3ccccn3c2Nc2ccc3c(c2)OCO3)cc1	x	1	x	-8	3	x
CN(C(=O)CSc1nnc(-c2ccco2)n1Cc1ccccc1)C1CCS(=O)(=O)C1 (configuration not stated)	2%	1	-9%	-37*	11	x
SMILES	USP2a inh	D1 ag	Eya2 phos inh	D1 antagonist	D1 PAM	GALK inhibitor
Cc1ccc(Nc2c(-c3ccc(N4CCOCC4)cc3)nc3c(C)cccn23)cc1	x	3	x	-32*	-1	x
CCCNC(=O)c1ccccc1NC(=O)c1ccc(CSc2ccccc2)cc1	-1%	40*	6%	-46*	-8	1%
CC(=O)Nc1cccc(C(=O)N/N=C/c2cccc(C)n2)c1	1%	3	-7%	-11	-3	x
Cc1ccc(S(=O)(=O)c2cn(C)c3cc(N4CCOCC4)c(F)cc3c2=O)cc1	3%	2	-1%	4	-1	-1%
CC(=O)N1CCc2[nH]c3ccccc3c2C1	0%	-1	-6%	-13	2	2%
COc1ccccc1CN1CCC(CNS(=O)(=O)c2cc(-c3cc(C)no3)ccc2C)CC1	3%	40*	-5%	-10	-7	0%
CCCN1CCC(NCc2cn(C)nc2-c2ccc(Oc3ccccc3)cc2)CC1	1%	30*	-5%	-10	-1	0%
COCCCNC(=O)c1ccc2nc(CCc3ccccc3)oc2c1	x	-1	x	-9	-2	x
COc1ccc(CNc2nc3c(-c4ccc(C)cc4)nnn3c3ccccc23)cc1	x	4	x	-34*	1	x
Cc1cccc(S(=O)(=O)NC2CCN(C#N)C2)c1 (configuration not stated)	x	6	x	-16	-3	x
CCN(CCCNC(=O)c1cc2c(=O)n(C)c3ccccc3c2s1)Cc1ccccc1	x	-1	x	-36*	-2	x
COc1cccc(CNC(=O)CSc2ccc(-c3sc(-c4ccccc4)nc3C)nn2)c1	x	3	x	8	-2	x
COc1ccc(N(CC(=O)NC2CCCCC2)C(=O)CCC(=O)Nc2nc(C)cs2)cc1	3%	6	-8%	21	5	8%
Cc1noc2ncnc(N3CCN(c4ccc(F)cc4)CC3)c12	0%	10	5%	-5	-2	1%
CCOc1ccc(C2C(C#N)=C(N)SC(N)=C2C#N)c(OCC)c1	3%	3	15%	3	2	-4%
CC(=O)Nc1ccc(CC(=O)O)cc1	9%	47*	3%	-4	0	-3%
COc1cccc(NC(=O)COC(=O)C2CC(=O)N(c3ccc(C)cc3)C2)c1 (configuration not stated)	1%	2	12%	-6	-3	x
COC(=O)c1ccc(NC(=O)Cc2ccc(F)cc2)cc1	1%	0	3%	-30*	-4	-1%
O=C(CC1NCCNC1=O)Nc1ccc(Cl)c(Cl)c1 (configuration not stated)	1%	2	2%	21	1	x
CCOc1cc(S(=O)(=O)Nc2ncn[nH]2)ccc1Br	0%	2	11%	-52*	-5	7%
O=c1[nH]c2ccc(NCc3ccc(-c4ccc(Br)cc4)o3)cc2[nH]1	x	0	x	-7	-2	x
